Bioassay records as filed in PubChem.
Hits are enriched below; roughly 2.2% of the tested compounds scored in any of these assays.
KKLEB tox – counter-screen for CF NF-kB inhibitors: cytotoxicity; 360,000 compounds, 0.36% hits; KKLEB CF airway cells viability, ATPlite luminescence, overnight; active compounds read low; cells stimulated with P. aeruginosa culture filtrate; activity change (cytotoxicity), % at 5 µM; AID 602141;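 active means corrected activity change at or below -50% at 5 µM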
HIF-2a inh – inhibitors of HIF-2a; 786-0 RCC cells HIF-2a reporter, luciferase luminescence, overnight; inhibition, % at 18.8 µM; 360,000 compounds, 0.72% hits;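 active means inhibition of the luminescence signal of 40% or more relative to plate controls, in a single-dose primary screen at 18.75 µM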
C8 TRAIL sens – caspase-8 TRAIL sensitization; inhibition (viability loss, TRAIL sensitization), % at 10 µM; 360,000 compounds, 1% hits; NB7+C8 cells + TRAIL, ATPlite viability luminescence;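 active means compounds causing at least 50% loss of cell viability in the single-dose screen, relative to plate controls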
iPSC survival up – enhancers of human iPSC single-cell survival. AID 602274. survival enhancement, % at 20 µM. hiPSC single-cell survival, ATPlite luminescence; 100% = ROCK inhibitor wells, 0% = DMSO. 360,000 compounds, 0.044% hits; in the data active means survival enhancement above about 18%;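 further: cells exposed to compounds for 16 hours before the ATP read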
PPC-1+TRAIL kill – kills PPC-1 cancer cells in the presence of TRAIL; PPC-1 cells + TRAIL, ATPLite viability luminescence; cell killing (% activity), % at 4 µM or 5 µM; 220,000 compounds, 0.41% hits;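 active means cell killing above 50% in the first pass at 4 µM, then a duplicate retest at 5 µM averaging 50% or more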;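 further: plate controls were cells with TRAIL plus DMSO for no effect and medium-only wells lacking cells for full effect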
CF NFkB inh – cystic fibrosis NF-kB activation inhibition; KKLEB NF-kB-GFP reporter, PAF-induced, GFP fluorescence overnight; inhibition, % at 5 µM; 360,000 compounds, 0.86% hits;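 active means at least 50% inhibition at 5 µM, scaled per plate between neutral and stimulator controls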;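 further: PAF is a Pseudomonas aeruginosa culture filtrate used as stimulus; plate controls were PAF-stimulated DMSO wells for no effect and unstimulated DMSO wells for full effect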
Active calls of the source: *; . = no result shown.

SMILES | KKLEB tox | HIF-2a inh | C8 TRAIL sens | iPSC survival up | PPC-1+TRAIL kill | CF NFkB inh
CCC(=O)N1CCN(c2ccc(NC(=O)c3cc4ccccc4o3)cc2Cl)CC1 | 2 | -91 | 61* | -3 | 25 | 18
c1ccc(Nc2nc(-c3ccccn3)cs2)cc1 | 0 | -218 | 30 | -3 | 18 | -10
CCN1CCN(Cc2ccc(NC(=O)c3ccc(C)c(NC(=O)c4cccc(-c5cn[nH]c(=O)c5)c4)c3)cc2C(F)(F)F)CC1 | -6 | 24 | 38 | 0 | . | 72*
O=C(NCCc1ccc(F)cc1)Nc1ccc([N+](=O)[O-])cc1 | 14 | -111 | -5 | 0 | . | -28
COc1ccc(CCNS(=O)(=O)c2ccc(C3CNC(=O)C3)cc2)cc1OC (centres undefined) | 8 | 6 | -21 | -2 | 0 | -1
COc1cccc(C(=O)Nc2cc(C)on2)c1 | 1 | -169 | 26 | -2 | . | -27
COc1ccc(OCC(=O)Nc2ccc3oc(-c4ccncc4)nc3c2)cc1 | 11 | -20 | 2 | 1 | 4 | -2
O=C(CSCc1cc(=O)n2ccsc2n1)Nc1ccccc1 | -7 | 6 | -5 | 0 | . | 3
O=C(COc1ccccc1)Nc1c2c(nn1-c1ccc(F)cc1)CS(=O)(=O)C2 | -17 | 13 | 8 | 1 | . | 4
O=C(Cc1cccs1)N[C@@H]1c2ccccc2CC[C@H]1OCc1ccccc1 | -29 | 11 | -3 | 1 | . | 10
CC1(C(=O)NCc2ccccc2)CSCC(=O)N1CCc1c[nH]c2ccccc12 (centres undefined) | . | 11 | 1 | . | . | .
CN(Cc1cnc2nc(N)nc(N)c2n1)c1ccc(C(=O)NC(CCC(=O)O)C(=O)O)c2ccccc12 (centres undefined) | 6 | 32 | 83* | 7 | . | -20
COc1ccc(/C=C/C(=O)c2oc3ccc(F)cc3c2C)cc1 | -10 | -42 | -8 | -2 | 5 | -6
COc1cccc2oc3cc(C#CC4(O)CCCCC4)ccc3c(=O)c12 | -34 | -144 | 72* | -3 | . | 1
CNC(=O)OCc1nc(SSC(C)(C)C)n(C)c1COC(=O)NC | -75* | -20 | 50 | -3 | . | 78*
O=c1c2ccccc2sn1-c1cccc(Cl)c1 | -2 | -188 | -10 | -3 | . | 60*
COc1cc2c3nnc(-c4ccc(F)cc4)c-3cn(Cc3cccc(C)c3)c2cc1OC | -77* | 19 | 59* | -3 | 16 | -72
O=c1c2oc3ccccc3c2ncn1Cc1ccc(F)cc1 | 3 | -79 | -9 | 0 | -8 | -18
CC(=O)Nc1ccc(SCC(=O)c2cc(C)n(-c3ccccc3F)c2C)cc1 | 11 | 50* | 19 | -1 | 43 | -25
CC(=O)Nc1ccc2nc(NC(=O)c3ccco3)sc2c1 | 3 | -173 | 23 | 0 | . | -2
CC(=O)NC1=NC(=O)/C(=C/c2cn(C(C)=O)nc2-c2ccccc2)S1 | -5 | 6 | -13 | -2 | -15 | 57*
O=C(C[C@H]1C/C=C\C[C@H](NC(=O)OCC2c3ccccc3-c3ccccc32)C(=O)OC[C@H](Cc2ccccc2)NC1=O)N[C@H](CO)Cc1ccccc1 | -17 | 0 | 64* | -1 | . | 16
COc1ccc(/C=C/C(=O)CC(O)(c2ccccc2)C(F)(F)F)cc1 (centres undefined) | -5 | 17 | 0 | -4 | -3 | 11
C=CCn1c(SCC(=O)NC(=O)Cc2ccccc2)nnc1-c1ccccc1F | 6 | 7 | -4 | 0 | . | -3
CC(C)(C)OC(=O)CC[C@@H](C(=O)NCCCCCCCCCCC(=O)N1CCN(C(=O)OC(C)(C)C)CC1)n1cc(CCCCCNC(=O)OC(C)(C)C)nn1 | 8 | -13 | 8 | -4 | . | -3
SMILES | KKLEB tox | HIF-2a inh | C8 TRAIL sens | iPSC survival up | PPC-1+TRAIL kill | CF NFkB inh
C/C(=N\Nc1nncc2ccccc12)c1cccc(OC(F)F)c1 | -46 | -186 | 81* | -1 | . | -23
CC(=O)Nc1ccc(NC2=Nc3ccccc3N3C2=Nc2c(c(C)nn2-c2ccccc2)C3c2ccccc2)cc1 (centres undefined) | 15 | -12 | 72* | -1 | 16 | 3
C[C@H](NC(=O)c1nc[nH]c1C(=O)NCC(=O)OCc1ccccc1)c1ccccc1 | -6 | 5 | -7 | -1 | . | 8
Cc1cc(-c2cn3ccccc3n2)c(C)n1-c1ccccc1 | -10 | -214 | 64* | -3 | 4 | -3
COc1ccc(CC(=O)OCC(=O)N2CCc3ccccc32)cc1OC | 18 | -10 | -23 | -1 | . | 0
CC(C)CCNC(=O)c1onc(CSc2ccc(F)cc2)c1C(=O)NCCC(C)C | -1 | 4 | -1 | 21* | . | 20
COc1cccc(NC(=O)CN(C)C(=O)C23CC4CC(CC(Cl)(C4)C2)C3)c1 | -8 | 20 | -17 | -3 | . | -12
CN=C1S/C(=C\c2cc(C)n(-c3ccccc3F)c2C)C(=O)N1C | -26 | -67 | 55* | 0 | 40 | -18
C[C@H]1CCC/C=C/[C@@H]2C[C@H](O)C[C@H]2[C@H](O)[C@H](S(=O)c2ccc(O)cc2)CC(=O)O1 (some centres undefined) | -44 | 29 | 33 | -4 | . | 66*
COc1ccc(-c2cc3nc(CCl)[nH]c(=O)c3s2)cc1 | -23 | -10 | 91* | -1 | . | 9
COc1ccc(N/C=C\C(=O)c2ccc3ccccc3c2)cc1 | -9 | -204 | 23 | -1 | . | 8
COc1ccc(NC(=O)c2ccccc2F)cc1Cl | -22 | -210 | 6 | -3 | 23 | 4
C#CC[N+](C)(C)CCCCCCCCCC | -33 | 24 | 27 | -2 | 26 | 52*
CCCS(=O)(=O)NC(=O)C1(C)CCN(C(=O)c2ccc(F)c(Cl)c2)C1 (centres undefined) | -17 | -3 | -23 | 1 | . | 14
Cc1ccc(C(=O)/C=C/Nc2ccc3c(c2)OCO3)cc1 | -17 | -196 | 61* | -4 | 50 | -20
CC(C)=CCc1cc([C@@H]2CC(=O)c3ccc(O)c(CC=C(C)C)c3O2)ccc1O | -7 | -28 | -11 | 2 | . | 35
O=C1c2ccccc2C(=O)N1OS(=O)(=O)c1ccc(F)cc1 | 12 | 29 | 3 | 0 | . | -8
Cc1cc(=O)[nH]c2nnc(-c3ccc(Cl)cc3)n12 | -7 | -138 | 68* | -1 | . | -2
CCC1Oc2ccc(C)cc2N(CC(=O)N2CCCC2)C1=O (centres undefined) | -12 | 14 | -1 | 0 | . | 14
CC(=O)c1ccc(OCC(=O)N2CCCC2c2ccc3c(c2)OCCCO3)cc1 (centres undefined) | -14 | 3 | -15 | 2 | . | -28
Cc1cc(NC(=O)CSc2nc3sc(C)c(C)c3c(=O)n2C2CCCC2)no1 | -59* | 9 | -1 | 3 | -8 | 36
O=C(Nc1nc2ccccc2[nH]1)c1ccc(OC(F)F)cc1 | -24 | -70 | 83* | -1 | . | -4
Cc1c(CC(=O)N2CCC(C(N)=O)CC2)c(=O)oc2cc3c(cc12)CCC1(CCCCC1)O3 | 9 | -15 | -6 | -1 | . | -7
O=C(c1cc(-c2ccc(Cl)cc2Cl)on1)N1CCCC1 | -26 | -36 | 67* | -1 | . | -5
